# BAZ2B inh – blocks human BAZ2B; Q9UIF8; AlphaScreen BAZ2B-H3K14Ac peptide displacement; Potency, µM (titrated, usually from 114 µM), for the others: at the highest dose activity change, negative = inhibition, most hits filed as inhibitors; 360,000 tested, 4.4% active; AID 504333; note: potency is the fitted concentration of half-maximal effect; % is set by controls: 0 for no effect and ±100 for the full control effect; nearly all actives have a fitted effect of over 60% in size
# Target sequence (Q9UIF8 whole entry, looked up): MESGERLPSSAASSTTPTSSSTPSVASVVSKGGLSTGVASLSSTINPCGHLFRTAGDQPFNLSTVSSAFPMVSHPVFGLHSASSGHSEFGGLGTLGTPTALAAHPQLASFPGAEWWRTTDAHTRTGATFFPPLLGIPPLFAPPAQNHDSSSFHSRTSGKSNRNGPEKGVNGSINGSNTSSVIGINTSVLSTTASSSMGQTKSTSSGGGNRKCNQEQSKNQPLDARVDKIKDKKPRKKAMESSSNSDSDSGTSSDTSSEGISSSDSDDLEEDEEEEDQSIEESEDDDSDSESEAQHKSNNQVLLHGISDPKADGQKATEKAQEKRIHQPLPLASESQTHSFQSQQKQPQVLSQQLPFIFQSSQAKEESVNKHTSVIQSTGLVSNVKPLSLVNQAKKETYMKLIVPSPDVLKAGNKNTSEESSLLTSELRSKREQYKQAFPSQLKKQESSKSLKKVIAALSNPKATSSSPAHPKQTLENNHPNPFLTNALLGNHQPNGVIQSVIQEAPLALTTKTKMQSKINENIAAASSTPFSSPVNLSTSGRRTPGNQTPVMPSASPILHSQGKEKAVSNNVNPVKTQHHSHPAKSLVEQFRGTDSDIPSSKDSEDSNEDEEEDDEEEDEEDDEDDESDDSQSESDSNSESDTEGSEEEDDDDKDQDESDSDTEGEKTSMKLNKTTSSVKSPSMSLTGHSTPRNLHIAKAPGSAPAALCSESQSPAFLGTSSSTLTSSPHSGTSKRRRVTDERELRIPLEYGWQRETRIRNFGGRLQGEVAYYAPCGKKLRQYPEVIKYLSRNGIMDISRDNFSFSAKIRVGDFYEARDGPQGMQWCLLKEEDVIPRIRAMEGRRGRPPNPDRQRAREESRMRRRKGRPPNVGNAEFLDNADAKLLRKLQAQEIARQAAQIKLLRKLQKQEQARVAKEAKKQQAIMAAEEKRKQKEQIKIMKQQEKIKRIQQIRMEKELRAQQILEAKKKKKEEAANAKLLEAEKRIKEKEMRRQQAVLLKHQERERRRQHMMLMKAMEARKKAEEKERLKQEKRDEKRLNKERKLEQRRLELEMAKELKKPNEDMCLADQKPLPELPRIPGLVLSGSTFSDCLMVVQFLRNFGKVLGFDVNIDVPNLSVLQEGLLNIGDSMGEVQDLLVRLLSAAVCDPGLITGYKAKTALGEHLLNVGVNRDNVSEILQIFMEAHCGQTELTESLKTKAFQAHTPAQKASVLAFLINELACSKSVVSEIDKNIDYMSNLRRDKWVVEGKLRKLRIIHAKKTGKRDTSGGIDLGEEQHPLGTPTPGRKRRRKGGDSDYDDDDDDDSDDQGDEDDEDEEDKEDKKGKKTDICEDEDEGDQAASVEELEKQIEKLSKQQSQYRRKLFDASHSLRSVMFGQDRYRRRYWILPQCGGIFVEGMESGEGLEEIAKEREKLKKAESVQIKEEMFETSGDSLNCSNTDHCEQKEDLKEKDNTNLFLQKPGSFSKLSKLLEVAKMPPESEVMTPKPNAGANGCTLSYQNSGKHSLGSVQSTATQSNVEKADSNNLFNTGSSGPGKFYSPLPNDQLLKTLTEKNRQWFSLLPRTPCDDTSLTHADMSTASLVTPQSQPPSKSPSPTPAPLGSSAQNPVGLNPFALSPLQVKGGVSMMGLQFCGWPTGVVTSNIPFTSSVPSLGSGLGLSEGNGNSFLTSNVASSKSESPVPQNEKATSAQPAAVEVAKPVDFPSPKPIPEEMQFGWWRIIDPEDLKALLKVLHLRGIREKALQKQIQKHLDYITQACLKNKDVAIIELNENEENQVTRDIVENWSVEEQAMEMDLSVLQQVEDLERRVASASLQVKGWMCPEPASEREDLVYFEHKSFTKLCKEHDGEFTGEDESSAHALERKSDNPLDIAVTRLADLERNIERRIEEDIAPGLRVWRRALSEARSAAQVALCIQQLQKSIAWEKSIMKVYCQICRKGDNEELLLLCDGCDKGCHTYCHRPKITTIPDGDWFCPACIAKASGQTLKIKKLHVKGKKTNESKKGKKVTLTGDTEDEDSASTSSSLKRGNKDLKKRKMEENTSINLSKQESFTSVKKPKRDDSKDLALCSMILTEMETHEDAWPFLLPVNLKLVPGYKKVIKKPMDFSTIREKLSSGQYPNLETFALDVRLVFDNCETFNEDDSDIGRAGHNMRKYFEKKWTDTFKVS
#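 Complex of BAZ2B and biotin-H3K14Ac (50 nM apiece) forms over 30 min at RT, then faces library compounds up to 110 uM for another 30 min; AlphaScreen beads added, 20 min dark incubation, luminescence read.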
# G9a block – G9a (human) methyltransferase inhibition | G9a H3K9 monomethylation, AlphaScreen, 2 h | Potency, µM (titrated, usually from 102 µM), for the others: at the top dose activity, negative = inhibition, usual class: inhibitors | 350,000 tested, 8.8% active | AID 504332; note: potency is the fitted concentration of half-maximal effect; % is set by controls: 0 for no effect and ±100 for the full control effect; nearly all actives have a fitted effect of over 75% in size
#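 Methyltransferase reactions run at room temperature for 2 h (20 nM enzyme, 500 nM biotin-H3K9 peptide, 20 uM SAM) after a 15 min compound preincubation; product detected by AlphaScreen beads and anti-H3K9me1 antibody.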
# PI5P4K alpha inh – PI5P4K alpha (human) kinase inhibition. max response, %. P48426. 330,000 tested, 1.2% active. PI5P4Kalpha enzyme, ADP-Glo luminescence, 60 min; active compounds read low; active = max response of -50% or lower; inconclusive = between -30% and -50%; inactive = -30% or higher; note: value at the top dose of about 77 µM; % is set by controls: 0 for no effect and ±100 for the full control effect
#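 Compounds were pin-transferred onto PI5P4Kalpha and substrate in HEPES pH 7.4 buffer with EGTA, CHAPS and 5% DMSO. ATP (5 microM final) started the reaction, which ran 60 minutes at room temperature before ADP-Glo detection.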
# JMJD2A Tudor inh – JMJD2A Tudor domain (human) inhibition; AlphaScreen JMJD2A-Tudor / H3K4me3 peptide binding; Potency, µM (highest dose often 114 µM), inactives show at the highest dose activity change, negative = inhibition, most hits filed as inhibitors; 390,000 tested, 4.4% active; AID 504339; note: potency is the fitted concentration of half-maximal effect; % is set by controls: 0 for no effect and ±100 for the full control effect; nearly all actives have a fitted effect of over 50% in size
# HP1b chromo inh – blocks HP1-beta chromodomain binding to methylated histone tails; AlphaScreen HP1-beta / biotin-H3K9me3 peptide binding; Potency, µM (series often up to 114 µM), without a hit: top-dose activity change, negative = inhibition, most hits filed as inhibitors; 390,000 tested, 0.56% active; AID 540317; note: potency is the fitted concentration of half-maximal effect; nearly all actives have a fitted effect of over 70% in size
#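 HP1-beta protein (50 nM final) preincubated 30 min at room temperature with biotinylated H3(1-18)K9me3 peptide (50 nM) in PBS pH 7.4, 0.01% Tween-20, then compound added for 30 min. AlphaScreen streptavidin donor/nickel chelate acceptor beads (10 ug/mL final), 30 min dark, luminescence read.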
# PLK1 PBD block – blocks phosphopeptide binding to human PLK1 polo-box domain. P53350. Potency, µM, inactives show max response, negative = inhibition, hits mostly inhibitors. 360,000 tested, 2.8% active. Plk1 PBD binding of FITC phosphopeptide, fluorescence polarization. AID 720504; note: potency is the fitted concentration of half-maximal effect; series mostly up to about 57 µM; % is set by controls: 0 for no effect and ±100 for the full control effect; nearly all actives have a fitted effect of over 65% in size
# Active calls of the source: *; ? = inconclusive; · = not tested or not shown; ! = a repeat was not active; [ ] = another dose, or the depositor's remark. Shown are actives, neighbours in structure and some others; about 12% of the full set was active somewhere. Unless noted, calls come from the whole dose curve; as a rule, active = well fitted curve in the direction sought with a large enough effect; inconclusive = small, poorly fitted or top-dose-only effect, or another doubt; inactive = no such curve, though single readings can be large; an effect the other way counts as inactive or inconclusive.
SMILES,BAZ2B inh,G9a block,PI5P4K alpha inh,JMJD2A Tudor inh,HP1b chromo inh,PLK1 PBD block
COc1ccccc1N1CCN(C(=O)c2cnn(C(C)(C)C)c2C2CCN(C(=O)OC(C)(C)C)CC2)CC1,7%[57.1 µM],-7%[59 µM],·,-12%,39%,·
c1ccc2sc(N3CCN(Cc4nnnn4CC4CCCO4)CC3)nc2c1 (configuration not stated),·,28µM*,·,-12%,26%,-7%
CC(C)c1cccc(C(C)C)c1OCCCCN1CCCC1,7%,?,·,-26%,14%,-7%
Nc1ccc(Cc2ccc(N)c(O)c2)cc1O,?,50µM*,?,40µM*,?,-26%
NS(=O)(=O)c1ccc(CNC(=O)/C=C/c2ccccc2)cc1,-2%[57.1 µM],?,-10,-8%[11.4 µM],1%,27µM*
Cc1nnsc1C(=O)N/N=C/c1ccc2ccccc2c1O,1.4µM*,40µM*,?,?,13%,58%
Cc1nc(-c2ccc(S(=O)(=O)N3CCN(C4c5ccccc5-c5ccccc54)CC3)s2)cs1,-29%,56µM*,-9,-12%,?,-3%
Cc1cn([C@H]2C[C@H](O)[C@@H](/C=C/C(=O)NCc3ccc(N(C)C)cc3)O2)c(=O)[nH]c1=O,·,·,0,·,·,-7%
C=CCn1c(-c2cccc(OC)c2OC)n[nH]c1=S,-29%,20µM*,-7,7.9µM*,31%,-1%
Cc1sc(NC(=O)Cc2ccc3c(c2)OCO3)nc1-c1ccc2c(c1)CCN2C(=O)c1ccccc1F,-9%,-25%,2,-31%,2%,-6%
Nc1c(C(=O)NCC2CCCO2)sc(=S)n1-c1ccccc1 (configuration not stated),0%,?,1,-16%,-38%,19µM*
S=C(NNC(=S)Nc1ccc(Cl)cc1)NNc1ccccc1,·,·,-29,·,·,7.5µM*
CCc1ccc(N=C2NC(=O)/C(=C/c3ccc(OCC(=O)O)cc3)S2)cc1,50µM*,50µM*,?,?,4%,-29%
Cc1ccc(C)c(Nc2nc3nonc3nc2Nc2cccc(C)c2C)c1,?,-49%[59 µM],·,?,19%,·
COc1ccc(-n2cc(CNCCCn3ccnc3)c(-c3cccc(F)c3)n2)cc1,?,2%[0.501 µM],-3,?,7%,-4%
CCN(CC)CCCNC(=O)CN1N=C(c2ccccc2)CCC1=O,8%,?,·,-4%,10%,·
Cc1ccc(NC(=O)c2ccc(=O)[nH]n2)cc1S(=O)(=O)Nc1ccc(SC(F)F)cc1,·,·,-11,-16%,24%,-8%
C/C(=N\Nc1ccc(C(=O)O)cc1)c1ccc2c(c1)Nc1ccccc1S2,50µM*,11µM*,?,?,?,30µM*
CCN1C(=O)/C(=C/c2nc3ccccc3c(=O)n2-c2ccccc2)c2ccccc21,3%,3%[59 µM],4,?,3%,-13%
CCNc1ccc(C(=O)OCC)cc1NC(=O)c1cccc(N(C)C)c1,?,50µM*,·,?,-18%,-4%
CCOC(=O)c1ccc2[nH]c(C)c(C)c2c1,·,·,16,?,?,-4%
CC(=O)NC1C(=O)N(CCc2ccccc2)c2ccc(Br)cc21 (configuration not stated),-3%,11µM*,-2,-22%,24%,-6%
O=C(CC1N=C2c3ccccc3N=C(SCc3ccc(Cl)cc3)N2C1=O)NCCc1ccccc1 (configuration not stated),0%,7%[59 µM],·,79µM*,31%,·
CCc1oc2ccccc2c1C(=O)c1cc(I)c(O)c(I)c1,·,-40%[59 µM],·,·,·,·
Cc1ccc(OCCCCn2nnc3sc4c(c3c2=O)CCC(C)C4)cc1 (configuration not stated),?,?,·,-21%,70%,·
SMILES,BAZ2B inh,G9a block,PI5P4K alpha inh,JMJD2A Tudor inh,HP1b chromo inh,PLK1 PBD block
CCCN1C(=O)c2ccccc2NC1c1ccc(Cl)cc1 (configuration not stated),-6%,2%,-2,1%,38%,2%
S=C(NCc1ccccc1)NCc1cccc(CNC(=S)NCc2ccccc2)c1,-36%,13%[59 µM],-19,?,-38%,27µM*
COc1ccc(N2CCN(C(c3ccccc3OC)c3nnnn3C3CCCC3)CC2)cc1 (configuration not stated),45µM*,16µM*,-4,56µM*,?,-8%
Cc1ccc(OCC(=O)NCCNC(=O)c2ccncc2)cc1C,0%,20%,0,-1%,14%,-4%
COC(=O)CC1C(C)(C)C(OC(C)=O)C2[C@H](OC(C)=O)[C@]34O[C@]2(O)[C@]1(C)C3CC[C@]1(C)C4=CC(=O)OC1c1ccoc1 (some centres not stated),·,-41%[2.33 µM],·,·,·,·
COc1cc(C2/C(=C(/O)c3ccc(OCC(C)C)cc3)C(=O)C(=O)N2CCN(C)C)ccc1O (configuration not stated),-9%,25µM*,·,-8%,17%,-2%
CCOC(=O)C1CCN(C(c2cccc(F)c2)c2c(O)cc(C)n(CCOC)c2=O)CC1 (configuration not stated),2%,-3%[59 µM],·,-5%,47%[57 µM],·
Cc1ccc(NNC(=O)c2cc(C)on2)c(C)c1,-14%,11µM*,-5,-7%,1%,-11%
Cc1ccc(C)c(NC(=O)C2C3C=CC(O3)C2C(=O)O)c1 (configuration not stated),-12%,45µM*,-3,-22%,35%,4%
Cc1oc(/N=C/c2cccc3ccccc23)c(C#N)c1C,-5%,-13%[59 µM],·,35µM*,-36%,24µM*
O=C(Nc1nc(-c2ccccc2)ns1)c1ccncc1,3%,·,-27,-18%[11.4 µM],19%,8.4µM*
CCCCC/C=C\C\C=C/C=C/C=C/[C@@H](SC[C@H](N)C(=O)O)[C@@H](O)CCCC(=O)O,·,38%[59 µM],·,·,·,·
Cc1ccccc1NS(=O)(=O)c1ccc(C)c(C(N)=O)c1,-2%,0%,-1,13%,29%,0%
O=C(OCC(=O)N1CCN(C(=O)c2ccco2)CC1)c1cc(-c2cccc(Br)c2)nc2ccccc12,-39%,14µM*,·,-31%,-14%,-7%
COc1ccc(C(=O)N2CC(=O)Nc3ccc(C)cc3C2c2ccc(F)cc2)c(OC)c1 (configuration not stated),-3%,-3%[59 µM],·,-14%,28%,·
CCN(CC)C(=O)CSc1nc2sc3c(c2c(=O)n1CCOC)CCC3,-11%,·,1,-23%,22%,-9%
CC1CC(c2ccccc2)n2nc(NC(=O)CCc3ccccc3)nc2N1 (configuration not stated),50µM*,1%[59 µM],1,79µM*,54%,-15%
N#Cc1sc2nc(-c3ccccc3)cc(-c3ccco3)c2c1N,?,8.9µM*,-100*,56µM*,-19%,?
CS(=O)(=O)N(CC(=O)NCc1ccccn1)Cc1ccc(Cl)cc1,?,?,-3,11µM*,29%,-25%
CNCCCOc1cccc(OC(C)C)c1,50µM*,13µM*,2,1.6µM*,?,-2%
CCn1c(C)c(C)c2cc(C(=O)NCc3ccc(F)cc3)ccc21,?,-36%[59 µM],·,?,-2%,·
O=C(O)c1nn(-c2ccccc2)ccc1=O,5%,·,?,-21%[11.4 µM],14%,12µM*
CCCCN(CC)C(=O)c1cc2c(=O)n3cccc(C)c3nc2s1,49%,56%,2,-12%,91%,17µM*
Cc1ccc(NS(=O)(=O)c2ccc3c(c2)CCO3)cc1C,·,·,·,-29%,·,·

# High-throughput results deposited in PubChem by National Center for Advancing Translational Sciences (NCATS).
